# Results reported in PubChem BioAssay (NCI).
# Compounds without any hit were thinned out: in the full panel of roughly 79,000, 15% have a hit. A number with no mark means an inactive call. The source made the active and inactive calls. Rule as the data show it: active = growth inhibition above about 70%; inactive = the rest.
# Tests used:
# [1] = NCI Yeast Anticancer Drug Screen. Data for the rad50 strain (AID 155);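 also: 0% = growth of vehicle-only cultures of the same strain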; settings: S. cerevisiae rad50 strain growth inhibition; at 50.0 µM; hits give high values
# Summary of the method: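 Cells are treated with compound, grown, and their growth is then scored against vehicle-only cultures of the same repair-deficient yeast strain.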
# [2] = NCI Yeast Anticancer Drug Screen. Data for the mec2-1 strain (AID 157); settings: S. cerevisiae mec2-1 strain, at 50.0 µM, hits give high values
# Summary of the method: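 Readout is yeast growth inhibition, normalised to vehicle-treated controls, in the mec2-1 strain exposed to compound.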
# [3] = NCI Yeast Anticancer Drug Screen. Data for the sgs1 mgt1 strain (AID 161);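 also: 0% = growth of cultures given vehicle only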; settings: S. cerevisiae sgs1 mgt1 strain, at 50.0 µM, hits give high values
# Summary of the method: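 This yeast growth screen uses a strain with defined DNA-repair lesions; compound-treated growth is compared with vehicle-treated growth.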
# [4] = NCI Yeast Anticancer Drug Screen. Data for the cln2 rad14 strain (AID 165);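 also: 0% = growth equal to vehicle treated cultures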; settings: S. cerevisiae cln2 rad14 strain, at 50.0 µM, hits give high values
# Summary of the method: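 Relative to vehicle controls, growth inhibition of compound-treated cln2 rad14 yeast was recorded.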
# [5] = NCI Yeast Anticancer Drug Screen. Data for the bub3 strain (AID 167); settings: S. cerevisiae bub3 mutant strain, at 50.0 µM, hits give high values
# Summary of the method: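 Part of a panel of yeast mutants defective in DNA damage repair or cell cycle regulation. Each strain is grown with compound, and inhibition is calculated relative to solvent-treated cultures.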
# [6] = NCI Yeast Anticancer Drug Screen. Data for the mlh1 rad18 strain (AID 175); settings: S. cerevisiae mlh1 rad18 strain growth inhibition; at 50.0 µM; hits give high values
# Summary of the method: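 Test agents were incubated with a yeast strain of defined genotype (DNA damage repair defect). Inhibition of growth was derived by comparison with vehicle-exposed cultures.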
Structure (SMILES),growth inhibition [1],growth inhibition [2],growth inhibition [3],growth inhibition [4],growth inhibition [5],growth inhibition [6]
CC(C)CCN(CCc1ccccc1[N+](=O)[O-])CCC(C)C,12.1%,-7.45%,-8.7%,-36.9%,44.1%,38.6%
N#CC1OC1c1cccnc1 (stereo unspecified),3.9%,-1.45%,-4.45%,20.6%,29.3%,-16.1%
CCCCCCCCP(=O)(O)OP(=O)(O)OCC1OC(n2ccc(N)nc2=O)C(O)C1O (stereo unspecified),-11.2%,-20.1%,-9.55%,7.15%,-12.2%,-9%
N.N.N.N.N.N.[Br-].[Co+3],-0.9%,7.7%,-34.2%,6.3%,-1.2%,22.6%
CC(=O)C(I)C(C)=O.[Cr],2.45%,-18.9%,8.6%,16.4%,14.4%,5.4%
O=C(CC(=O)C(F)(F)F)c1cccs1.O=C(CC(=O)C(F)(F)F)c1cccs1.O=C(CC(=O)C(F)(F)F)c1cccs1.[Gd],29.8%,26.2%,26.9%,-3.25%,44%,15.9%
CC(C)(C)OO,5.35%,7.05%,0.95%,-0.6%,22.4%,-17%
CSP(=S)(SC)SC(C)C,19%,1.65%,24.1%,27.2%,6.5%,-4.45%
C=CC[As+](c1cccc2ccccc12)(c1cccc2ccccc12)c1cccc2ccccc12,-61.5%,-14.1%,-15.1%,-33.4%,5.15%,-11.5%
C=CCn1nnc(N)n1,-11.8%,7.15%,-21.8%,19.5%,8.35%,-2.25%
O=C1NC(=S)NC(=O)C1=Cc1cc2c(cc1[N+](=O)[O-])OCO2,0.45%,-4.2%,4.4%,15.1%,7.95%,-7.8%
COc1ccc(C(=O)O)cc1[N+](=O)[O-] (tested in a mixture with another compound),9.25%,4.45%,5.55%,7.4%,11.4%,15.1%
CC(C)(C)SCC(NC(=O)OCc1ccccc1)C(=O)O (stereo unspecified),10.8%,1.7%,14.3%,18.9%,4.25%,7%
O=[N+]([O-])c1ccc(/C=C/C=C/C=C/C=C/c2ccc(S(=O)(=O)F)cc2Cl)c(Cl)c1,-1.05%,-2.85%,-14.8%,7.15%,-10.3%,-1.2%
CCCCOP(=O)(O)SP(=O)(O)OCCCC,-13.8%,17.1%,10.6%,20.9%,2.3%,-3%
COc1cc2c(c(OC)c1OC)CC1c3c(cc4c(c3-2)OCO4)CCN1C (stereo unspecified),-5.85%,-31.5%,-18.1%,13.7%,2.1%,-17.3%
CCC[As](=O)(O)Cc1ccccc1C,4.3%,-5.4%,7.8%,-1.3%,18%,22.1%
COc1ccc(C(=O)/C=C/c2ccccc2)cc1,2.05%,-7.25%,30.1%,2.45%,42.4%,19.4%
O=S(=O)(Nc1ccc(-c2ccccc2)cc1)c1ccc([As](=O)(O)O)cc1,38.6%,24.7%,54.2%,-1.65%,18.9%,40%
N#Cc1ccc(Cl)cc1,9.65%,-21.7%,6.25%,-2.6%,-4.7%,7.9%
CCOP(=S)(OCC)Oc1cnn(C)c(=S)c1Cl,12.8%,-18.6%,-0.85%,10.3%,-4.85%,8.05%

Structure (SMILES),growth inhibition [1],growth inhibition [2],growth inhibition [3],growth inhibition [4],growth inhibition [5],growth inhibition [6]
Cc1ccc2nc(CCl)[nH]c2c1,31.6%,-5.65%,34%,18.4%,-18.1%,58.7%
Oc1ccccc1/C=N/C(O)C(Cl)(Cl)Cl (stereo unspecified),30.2%,31.6%,34.9%,41.3%,48.1%,30.6%
N#CCc1ccccc1CC#N,20.8%,-0.65%,2.5%,-19.7%,3.9%,18.2%
CCOC(=O)CC(Br)C(=O)CBr (stereo unspecified),-9.15%,11%,7.15%,-17.8%,2.6%,-9.6%
Cc1cc(S(=O)(=O)F)ccc1NC(=O)NCc1ccc([N+](=O)[O-])cc1,2.75%,15.7%,24.1%,-1.95%,18.1%,10.1%
CC(=O)N(N=O)c1cc(Cl)ccc1Cl,-2.75%,-11.1%,3.15%,-2.15%,-5.5%,-1.45%
C[N+]1([O-])C2CCC1CC(O)C2 (stereo unspecified),4.1%,7.55%,1.45%,16.2%,-2.5%,17.4%
O=C(O)C(Oc1nc(=S)[nH]c(=S)[nH]1)(c1ccc(Cl)cc1)c1ccc(Cl)cc1,-1.5%,6.55%,-23.2%,0.55%,-10.7%,-8.8%
CCC(CN)c1ccccc1 (stereo unspecified),13.6%,-0.85%,2.75%,0.65%,-14.4%,-9.4%
NC(=O)c1cc([N+](=O)[O-])c([N+](=O)[O-])cc1N(CCCl)CCCl,14.4%,8.95%,27.2%,0.4%,-3.8%,13.3%
CS(=N)(=O)CCC(N)C(=O)O (stereo unspecified) (tested in a mixture with another compound),4.7%,21.2%,-12.8%,-1.95%,17.8%,2.1%
CCOc1cc(OCC)c(OCC)cc1/C=C/[N+](=O)[O-],90% (active),92.7% (active),93.7% (active),77% (active),89.5% (active),95.2% (active)
CCOC(=O)C(C)(Br)CC (stereo unspecified),-19.4%,-3.25%,-17.4%,-81.4%,-22.1%,-7.8%
NC(CP(=O)(O)O)C(=O)O (stereo unspecified),0.4%,5.7%,-31.1%,-55.2%,-32.4%,-37.6%
CC[C@H]1CN2CCc3cc(OC)c(OC)cc3[C@@H]2C[C@@H]1C[C@H]1NCCc2c1[nH]c1ccc(O)cc21,-16.8%,17.3%,-19.9%,-8.65%,-26.9%,7.7%
Cc1ccc(OP(=O)(Oc2ccc(C)cc2)Oc2ccc(C)cc2)cc1.Cc1ccc(OP(=O)(Oc2ccc(C)cc2)Oc2ccc(C)cc2)cc1.Cc1ccc(OP(=O)(Oc2ccc(C)cc2)Oc2ccc(C)cc2)cc1.Cc1ccc(OP(=O)(Oc2ccc(C)cc2)Oc2ccc(C)cc2)cc1.[O-][Cl+3]([O-])([O-])O.[Zn+2],3.45%,9.9%,0.55%,6.45%,5.1%,-21.9%
C[C@]12CC[C@@H](OC(=O)N(CCCl)N=O)C[C@@H]1CC[C@@H]1[C@@H]2CC[C@]2(C)C(=O)CC[C@@H]12,1.55%,-3.4%,26.5%,-0.75%,13.2%,59.9%
c1cc2n[se]nc2cc1-c1ccc2n[se]nc2c1,26.7%,-11.8%,-7.85%,-40.2%,-9.55%,-17.4%
CCCCOP(O)(=S)OCCCC.[Tb],-19%,14.6%,-14.6%,29.1%,-14.8%,17.9%
Clc1ccc(N=c2ccc3ccccc3[oH+]2)cc1.Clc1ccc(N=c2ccc3ccccc3[oH+]2)cc1.[Co],-5.05%,-25.4%,14.8%,-59.2%,-12.8%,15.6%
